VACV Venus inh: vaccinia inhibition (Venus reporter) | Vaccinia virus Venus reporter expression, fluorescence | Potency, µM (highest dose often 36.5 µM), usual class: inhibitors | 330,000 tested, 0.46% active; calls by dose curve; tested in A549 cells; note: nearly all actives have a fitted effect of over 30% in size
Vaccinia mCherry: vaccinia inhibition (mCherry reporter); Vaccinia virus mCherry reporter infection, fluorescence; Potency, µM (titrated, usually from 36.5 µM), most hits filed as inhibitors; 310,000 tested, 0.63% active; AID 720579; calls by dose curve; tested in A549 cells; note: nearly all actives have a fitted effect of over 35% in size
HCV inh: blocks hepatitis C virus; Potency, µM (top dose mostly 41.8 µM), actives largely listed as inhibitors; AID 651820; 340,000 tested, 3.4% active; Huh7.5.1 HCVcc-Cre infection, luciferase reporter, 44 h
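Whole-lifecycle infectious HCVcc-Cre system; cells 1,000/well, compound then virus (~0.5 moi) added 4 h after plating, 44 h culture. Luciferase read 15 sec following 15 min substrate incubation, room temp.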
HCV confirm: confirmation of hepatitis C virus inhibitors; shares compounds with HCV inh; HCVcc-Cre infectious virus cell assay, luciferase, inhibition; Potency, µM (titrated, usually from 41.8 µM), hits mostly inhibitors; 640 tested, 78% active; note: nearly all actives have a fitted effect of over 80% in size
HCV host tox: toxic to HCV host cells, flagging false HCV inhibitors; shares compounds with HCV inh; HCV host cell line cytotoxicity counterscreen; Potency, µM (doses to about 41.8 µM), most hits filed as inhibitors; 640 tested, 22% active; AID 720576;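 note: 44 h compound exposure; nearly all actives have a fitted effect of over 55% in size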
Hits are given with their value; [ ] = remark or other dose. This is a sample that favours compounds with a hit; in the whole collection about 3.3% have one here. Unless noted, calls come from the whole dose curve; as a rule, active = well fitted curve in the direction sought with a large enough effect; inconclusive = small, poorly fitted or top-dose-only effect, or another doubt; inactive = no such curve, though single readings can be large; an effect the other way counts as inactive or inconclusive.

Results for O=C(COC(=O)c1cc(Cl)ccc1O)NCC1CCCO1 (stereo not given) ?
VACV Venus inh: inactive; Vaccinia mCherry: inactive; HCV inh: inactive

What do the screens show for `COc1ccc(NC(=O)CSc2n[nH]c(-c3ccncc3)n2)cc1Cl`?
VACV Venus inh: inactive; Vaccinia mCherry: inactive; HCV inh: inactive

Results for COCC1CCCN(c2nc(CN3CCN(C(=O)c4ccco4)CC3)nc3ccccc23)C1 (stereo not given) ?
VACV Venus inh: inactive; Vaccinia mCherry: inactive

What do the screens show for `COc1cc(/C=C(/NC(=O)c2ccccc2)C(=O)N2CCOCC2)c([N+](=O)[O-])cc1OC`?
VACV Venus inh: inactive; Vaccinia mCherry: inactive

What do the screens show for `O=C(/C=C/c1ccccc1)NCCN1CCOCC1`?
VACV Venus inh: inactive; Vaccinia mCherry: inactive; HCV inh: inactive

What do the screens show for `Cc1cccc(CN2C(=O)N/C(=C/c3cc(C)n(-c4cc(C)ccn4)c3C)C2=O)c1`?
VACV Venus inh: inactive; HCV inh: 1.78µM; HCV confirm: 15.8µM; HCV host tox: inactive

Results for COc1ccc(OC)c(NC(=O)Nc2c(C)n(C)n(-c3ccccc3)c2=O)c1 ?
VACV Venus inh: inactive; Vaccinia mCherry: inactive

Results for COC(=O)/C(C#N)=C\c1c(OC)[nH]c2ccccc12 ?
HCV inh: 3.98µM; HCV confirm: 11.2µM; HCV host tox: inactive

Results for Cc1cc(OC(=O)c2ccccc2C)c([N+](=O)[O-])c(=O)[nH]1 ?
HCV inh: inactive

How did COc1ccc(NC(=O)Cn2nc(-c3ccncc3)ccc2=O)cc1Cl do in these assays?
VACV Venus inh: inactive; Vaccinia mCherry: inactive

What do the screens show for `COc1cccc(-c2cnc(-c3ccncc3)nc2C2CCN(C(=O)Cc3csc(C)n3)CC2)c1`?
VACV Venus inh: inactive; Vaccinia mCherry: inactive

What do the screens show for `CCc1nn2cc(C(=O)c3ccccc3O)cnc2c1-c1ccc(F)cc1`?
VACV Venus inh: inactive; Vaccinia mCherry: inactive; HCV inh: inconclusive; HCV confirm: 11.2µM; HCV host tox: inactive

What do the screens show for `FCCCOc1ccc(-c2nccc(-c3ccc(F)cc3)n2)cc1`?
VACV Venus inh: inactive; HCV inh: inconclusive; HCV confirm: inconclusive; HCV host tox: inactive

What do the screens show for `Clc1ccc2nc(-c3ccc(Br)s3)cn2c1`?
HCV inh: inconclusive; HCV confirm: 6.28µM; HCV host tox: inconclusive

What do the screens show for `CCC1CCCCN1C(=O)c1cc(COc2ccc3ncccc3c2)on1` (stereo not given)?
VACV Venus inh: inactive; Vaccinia mCherry: inconclusive; HCV inh: 3.16µM; HCV confirm: 1.77µM; HCV host tox: 3.15µM

What do the screens show for `CCOc1ncccc1C(=O)OCC(=O)NC1CCCCC1`?
HCV inh: inactive

What do the screens show for `Cc1cc(C)cc(NC(=O)c2nnn(Cc3cc(C)ccc3C)c2N)c1`?
VACV Venus inh: inactive; Vaccinia mCherry: inactive; HCV inh: inconclusive; HCV confirm: 11.2µM; HCV host tox: inactive

Results for CCN(CC)S(=O)(=O)c1nnc(NC(=O)COc2ccc(C)cc2)s1 ?
VACV Venus inh: inactive; Vaccinia mCherry: inactive

What do the screens show for `O=S(=O)(NC(=S)c1ccccc1)c1ccc(F)cc1`?
VACV Venus inh: inactive; Vaccinia mCherry: inactive; HCV inh: inactive

Results for CC1=CCC(C(=O)O)C(C(=O)NC2CCCCC2)C1 (stereo not given) ?
VACV Venus inh: inactive; Vaccinia mCherry: inactive; HCV inh: inconclusive

How did CCCNC(=O)COC(=O)c1[nH]c(C)c(C(=O)OCC)c1C do in these assays?
HCV inh: inactive

What do the screens show for `Cc1cc(C)c2cc(C(=O)N3CCc4ccccc4C3)[nH]c2c1`?
VACV Venus inh: inactive; Vaccinia mCherry: inconclusive; HCV inh: inconclusive; HCV confirm: inconclusive; HCV host tox: inactive

How did Cc1occc1C(=O)NCCN1Cc2ccccc2OC(c2ccccc2F)C1 (stereo not given) do in these assays?
VACV Venus inh: inactive; Vaccinia mCherry: inactive

Results for CCOC(=O)c1cc(C#N)c(SC(C(=O)N2CCCCC2)c2ccccc2)nc1C (stereo not given) ?
VACV Venus inh: inactive; Vaccinia mCherry: inactive

How did NNc1nc2sc3c(c2c(=O)n1Cc1ccccc1)CCC3 do in these assays?
VACV Venus inh: inactive[7.34 µM]; Vaccinia mCherry: inactive[7.34 µM]; HCV inh: inconclusive

Results for CCCCOc1ccc(Cl)cc1CSc1n[nH]c(C)n1 ?
VACV Venus inh: inactive; Vaccinia mCherry: inactive; HCV inh: inactive

How did CSc1nc2cc(Oc3cccc(Cl)c3Cl)c(Cl)cc2[nH]1 do in these assays?
VACV Venus inh: inactive; Vaccinia mCherry: inactive; HCV inh: 7.94µM; HCV confirm: inconclusive; HCV host tox: inactive

How did NNC(=O)c1nc[nH]c1C(=O)Nc1ccccc1[N+](=O)[O-] do in these assays?
VACV Venus inh: inactive; Vaccinia mCherry: inactive; HCV inh: inactive

What do the screens show for `COc1ccc(-c2cc(C)no2)cc1S(=O)(=O)N1CCN(c2ccc([N+](=O)[O-])cc2)CC1`?
HCV inh: 3.98µM; HCV confirm: 8.87µM; HCV host tox: 25µM

What do the screens show for `CC(=O)Nc1ccc(NC(=O)C2CC(=O)N(Cc3ccccc3)C2)cc1` (stereo not given)?
VACV Venus inh: inactive; Vaccinia mCherry: inactive; HCV inh: inactive

Results for CCN1/C(=C/c2ccc3cc(C)cc(C)c3[n+]2CC)Sc2cc(C)ccc21 ?
HCV inh: 7.08µM; HCV confirm: 7.91µM; HCV host tox: 7.91µM

Results for COCCNC(=O)C1(C)CCCN(Cc2cc(-c3ccccc3)on2)C1 (stereo not given) ?
VACV Venus inh: inactive; Vaccinia mCherry: inactive

How did CCOc1ccc(NC(=O)NCCN2CCN(c3cccc(C)c3C)CC2)cc1 do in these assays?
VACV Venus inh: inactive; Vaccinia mCherry: inactive; HCV inh: inconclusive

Results for C=CCNCc1ccccc1[N+](=O)[O-] ?
VACV Venus inh: inactive; Vaccinia mCherry: inactive; HCV inh: inactive

Results for O=S(=O)(/N=C(/Nc1ccc(Cl)c(S(=O)(=O)N2CCOCC2)c1)c1ccc(F)cc1)c1ccccc1 ?
VACV Venus inh: inactive; Vaccinia mCherry: inactive; HCV inh: inactive

Results for O=CC(=O)c1ccc(F)cc1 ?
VACV Venus inh: inactive; Vaccinia mCherry: inactive

How did CCN(CC)C(=O)CSc1nnc(-c2cc(-c3ccc(Cl)cc3)nc3ccccc23)o1 do in these assays?
VACV Venus inh: inactive; Vaccinia mCherry: inactive; HCV inh: inactive

Results for CCN1/C(=C\C(=S)Nc2ccccc2)Sc2ccccc21 ?
VACV Venus inh: inactive; Vaccinia mCherry: inactive; HCV inh: 6.31µM; HCV confirm: 14.1µM; HCV host tox: inconclusive

How did COc1ccc(-c2nc3c(c(=O)[nH]c(=O)n3Cc3ccccc3)n2C)cc1 do in these assays?
VACV Venus inh: inactive; HCV inh: inactive

How did CCn1c(=O)cc(OCC(=O)NCc2ccccc2OC)c2ccccc21 do in these assays?
VACV Venus inh: inactive; Vaccinia mCherry: inactive

What do the screens show for `Cc1cccc(CN2CCN(CC(=O)NCCCN3CCN(c4ccc(F)cc4)CC3)C2=O)c1`?
HCV inh: 5.62µM; HCV confirm: 22.3µM; HCV host tox: inconclusive

Results for COc1ccc(CNC(=O)C(c2ccncc2)N(C(=O)Cc2cccs2)c2ccccc2)cc1 (stereo not given) ?
VACV Venus inh: inactive; Vaccinia mCherry: inactive; HCV inh: inactive

Assay outcomes deposited in PubChem BioAssay by National Center for Advancing Translational Sciences (NCATS).
